Results taken from the supplement of paper PMC10849652.
About 7,900 targets were measured; listed, in parts, are those with a hit and a random draw of the rest. About 0.6% of all pairs of compound and target were hits.

What follows are targets tested with COc1cc(Nc2ncc3c(n2)-c2ccc(Cl)cc2C(c2c(F)cccc2OC)=NC3)ccc1C(=O)O [alisertib] (assay: log2 fold change, soluble protein after heating vs DMSO (PISA); higher = thermal stabilisation; K562 cells, 10 uM, 30 min; active = over 0.2 and 3.5 SD of the protein, either way, in both replicates (recomputed)).
In short: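 Values are thermal stability changes relative to control samples and are taken from duplicates. They are stated as log2 fold changes. Before quantification by TMTpro 16plex LC-MS/MS with equalised channel sums, K562 cells at 2×10^6 cells/mL were treated with 10 μM compound for 30 min, heated in aliquots for 3 min across 48°C-58°C, pooled, extracted in PBS with 0.5% NP-40 at 4°C, and centrifuged at 21,000xg for 90 min to give the soluble supernatant.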

Sequence of UniProt Q9Y680 (Q9Y680 whole entry, looked up): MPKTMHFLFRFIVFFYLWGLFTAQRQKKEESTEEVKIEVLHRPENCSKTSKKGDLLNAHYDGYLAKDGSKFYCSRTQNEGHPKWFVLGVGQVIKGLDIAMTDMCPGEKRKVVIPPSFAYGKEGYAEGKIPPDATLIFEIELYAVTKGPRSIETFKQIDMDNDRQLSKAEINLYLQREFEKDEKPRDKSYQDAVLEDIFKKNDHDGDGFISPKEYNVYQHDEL
Sequence of UniProt Q96HJ9 (Q96HJ9 whole entry, looked up): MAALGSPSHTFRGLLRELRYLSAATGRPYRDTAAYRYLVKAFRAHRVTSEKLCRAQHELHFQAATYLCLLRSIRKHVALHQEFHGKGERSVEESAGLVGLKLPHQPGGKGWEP
Sequence of UniProt O14893 (O14893 whole entry, looked up): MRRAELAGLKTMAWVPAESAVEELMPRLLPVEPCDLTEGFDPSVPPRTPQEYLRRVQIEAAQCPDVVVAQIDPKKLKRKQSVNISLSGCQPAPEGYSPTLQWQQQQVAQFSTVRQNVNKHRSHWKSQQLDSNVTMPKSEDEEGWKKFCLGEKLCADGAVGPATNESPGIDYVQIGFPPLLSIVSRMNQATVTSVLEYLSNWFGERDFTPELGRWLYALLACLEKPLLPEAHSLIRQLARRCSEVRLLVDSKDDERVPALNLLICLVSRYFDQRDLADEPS
Sequence of UniProt P60520 (P60520 whole entry, looked up): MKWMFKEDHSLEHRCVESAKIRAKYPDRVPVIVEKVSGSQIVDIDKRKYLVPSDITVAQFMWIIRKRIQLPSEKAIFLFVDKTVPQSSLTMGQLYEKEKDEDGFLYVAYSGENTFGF
Sequence of UniProt Q53GQ0 (Q53GQ0 whole entry, looked up): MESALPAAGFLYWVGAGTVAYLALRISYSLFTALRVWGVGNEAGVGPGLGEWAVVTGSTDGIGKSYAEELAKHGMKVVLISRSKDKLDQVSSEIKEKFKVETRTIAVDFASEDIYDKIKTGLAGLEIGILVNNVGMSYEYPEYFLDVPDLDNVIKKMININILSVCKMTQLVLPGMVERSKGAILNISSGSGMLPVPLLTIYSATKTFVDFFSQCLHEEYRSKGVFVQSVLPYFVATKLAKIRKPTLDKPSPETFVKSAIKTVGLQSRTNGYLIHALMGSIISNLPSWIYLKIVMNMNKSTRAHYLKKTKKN
Sequence of UniProt P69905 (P69905 whole entry, looked up): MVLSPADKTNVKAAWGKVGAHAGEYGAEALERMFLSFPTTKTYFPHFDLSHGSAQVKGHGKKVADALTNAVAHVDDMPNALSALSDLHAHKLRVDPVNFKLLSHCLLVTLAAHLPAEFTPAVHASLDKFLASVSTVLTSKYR
Sequence of UniProt P02008 (P02008 whole entry, looked up): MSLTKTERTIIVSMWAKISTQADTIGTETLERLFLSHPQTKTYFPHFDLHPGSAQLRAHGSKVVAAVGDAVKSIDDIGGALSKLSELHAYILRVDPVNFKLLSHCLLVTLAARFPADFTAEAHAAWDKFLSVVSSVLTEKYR
Sequence of UniProt Q86VQ1 (Q86VQ1 whole entry, looked up): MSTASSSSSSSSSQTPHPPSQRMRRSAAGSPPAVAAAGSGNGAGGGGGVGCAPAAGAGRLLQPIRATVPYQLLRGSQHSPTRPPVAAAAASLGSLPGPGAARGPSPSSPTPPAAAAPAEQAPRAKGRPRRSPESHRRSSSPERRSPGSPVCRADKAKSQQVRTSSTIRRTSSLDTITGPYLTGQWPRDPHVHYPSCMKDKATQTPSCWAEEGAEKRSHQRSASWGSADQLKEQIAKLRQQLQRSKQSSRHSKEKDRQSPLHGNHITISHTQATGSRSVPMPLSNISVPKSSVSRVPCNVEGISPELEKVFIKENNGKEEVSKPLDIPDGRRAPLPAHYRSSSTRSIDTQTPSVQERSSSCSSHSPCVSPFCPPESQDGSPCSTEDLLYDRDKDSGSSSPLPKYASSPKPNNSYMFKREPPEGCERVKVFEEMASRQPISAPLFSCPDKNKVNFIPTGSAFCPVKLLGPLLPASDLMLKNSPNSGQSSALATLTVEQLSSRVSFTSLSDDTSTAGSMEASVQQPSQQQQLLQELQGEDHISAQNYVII
Sequence of UniProt P08236 (P08236 whole entry, looked up): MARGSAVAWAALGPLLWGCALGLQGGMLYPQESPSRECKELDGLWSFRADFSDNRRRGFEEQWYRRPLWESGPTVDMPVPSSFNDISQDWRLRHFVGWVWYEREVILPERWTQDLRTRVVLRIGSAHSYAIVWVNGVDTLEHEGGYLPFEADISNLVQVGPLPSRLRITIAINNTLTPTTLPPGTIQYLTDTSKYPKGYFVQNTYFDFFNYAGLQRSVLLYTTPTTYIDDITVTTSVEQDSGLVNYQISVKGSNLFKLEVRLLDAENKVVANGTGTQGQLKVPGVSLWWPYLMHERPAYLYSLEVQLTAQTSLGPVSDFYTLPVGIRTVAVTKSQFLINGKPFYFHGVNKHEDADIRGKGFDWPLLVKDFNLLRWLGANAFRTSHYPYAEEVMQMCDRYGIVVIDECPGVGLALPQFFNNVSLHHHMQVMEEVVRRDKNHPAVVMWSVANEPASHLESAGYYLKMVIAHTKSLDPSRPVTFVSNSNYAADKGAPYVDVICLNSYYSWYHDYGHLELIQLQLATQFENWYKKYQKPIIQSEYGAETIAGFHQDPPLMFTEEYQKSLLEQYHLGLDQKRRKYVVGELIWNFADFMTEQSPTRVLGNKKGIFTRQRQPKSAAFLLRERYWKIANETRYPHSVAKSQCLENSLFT
Sequence of UniProt P31943 (P31943 whole entry, looked up): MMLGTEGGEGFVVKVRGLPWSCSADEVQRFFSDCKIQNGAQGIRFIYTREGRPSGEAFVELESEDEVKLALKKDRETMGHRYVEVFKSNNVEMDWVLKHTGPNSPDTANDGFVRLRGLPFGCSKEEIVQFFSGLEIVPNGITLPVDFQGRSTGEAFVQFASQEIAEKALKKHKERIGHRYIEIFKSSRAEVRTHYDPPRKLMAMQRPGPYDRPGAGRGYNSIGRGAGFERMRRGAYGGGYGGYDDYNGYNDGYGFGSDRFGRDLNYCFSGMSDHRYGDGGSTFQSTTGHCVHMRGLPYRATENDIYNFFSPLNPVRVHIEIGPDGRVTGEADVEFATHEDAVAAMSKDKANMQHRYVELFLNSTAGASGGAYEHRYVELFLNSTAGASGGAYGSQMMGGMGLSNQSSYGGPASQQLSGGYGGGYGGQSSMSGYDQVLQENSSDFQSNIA
Sequence of UniProt Q86YM7 (Q86YM7 whole entry, looked up): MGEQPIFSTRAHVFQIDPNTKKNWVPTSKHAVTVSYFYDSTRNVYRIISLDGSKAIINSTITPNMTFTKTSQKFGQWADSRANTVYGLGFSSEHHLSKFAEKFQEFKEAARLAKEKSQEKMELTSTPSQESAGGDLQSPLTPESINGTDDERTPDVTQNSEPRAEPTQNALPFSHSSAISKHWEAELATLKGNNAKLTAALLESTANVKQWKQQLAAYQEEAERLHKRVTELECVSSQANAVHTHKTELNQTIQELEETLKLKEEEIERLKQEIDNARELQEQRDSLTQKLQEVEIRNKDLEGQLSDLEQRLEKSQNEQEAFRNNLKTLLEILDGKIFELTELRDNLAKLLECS
Sequence of UniProt Q5JWF2 (Q5JWF2 whole entry, looked up): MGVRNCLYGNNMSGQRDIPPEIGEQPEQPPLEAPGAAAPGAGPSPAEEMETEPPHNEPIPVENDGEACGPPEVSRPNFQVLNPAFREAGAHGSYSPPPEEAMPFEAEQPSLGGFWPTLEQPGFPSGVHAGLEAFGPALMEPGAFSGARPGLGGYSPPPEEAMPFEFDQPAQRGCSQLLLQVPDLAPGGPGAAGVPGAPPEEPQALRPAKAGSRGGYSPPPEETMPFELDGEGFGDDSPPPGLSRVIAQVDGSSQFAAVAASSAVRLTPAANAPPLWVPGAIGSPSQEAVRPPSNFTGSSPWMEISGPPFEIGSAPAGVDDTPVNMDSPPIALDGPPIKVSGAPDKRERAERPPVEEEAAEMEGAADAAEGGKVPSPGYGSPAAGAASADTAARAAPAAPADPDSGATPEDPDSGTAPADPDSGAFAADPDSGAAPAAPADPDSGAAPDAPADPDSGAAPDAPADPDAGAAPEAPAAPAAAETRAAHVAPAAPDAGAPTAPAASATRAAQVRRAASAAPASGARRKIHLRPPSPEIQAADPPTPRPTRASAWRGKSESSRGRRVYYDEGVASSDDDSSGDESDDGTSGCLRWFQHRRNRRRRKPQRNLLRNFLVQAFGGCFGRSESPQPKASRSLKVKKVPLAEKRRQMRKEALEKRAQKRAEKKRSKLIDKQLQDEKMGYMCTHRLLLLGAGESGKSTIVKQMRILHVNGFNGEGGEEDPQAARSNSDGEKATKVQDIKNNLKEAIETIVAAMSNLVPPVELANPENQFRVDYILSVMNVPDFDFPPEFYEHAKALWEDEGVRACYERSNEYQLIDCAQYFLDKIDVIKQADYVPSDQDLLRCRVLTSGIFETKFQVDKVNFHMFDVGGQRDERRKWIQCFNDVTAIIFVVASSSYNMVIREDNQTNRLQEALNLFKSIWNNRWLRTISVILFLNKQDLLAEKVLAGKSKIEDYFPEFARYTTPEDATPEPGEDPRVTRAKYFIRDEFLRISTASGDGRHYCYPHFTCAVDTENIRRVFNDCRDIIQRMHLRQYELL
Sequence of UniProt Q9BTY2 (Q9BTY2 whole entry, looked up): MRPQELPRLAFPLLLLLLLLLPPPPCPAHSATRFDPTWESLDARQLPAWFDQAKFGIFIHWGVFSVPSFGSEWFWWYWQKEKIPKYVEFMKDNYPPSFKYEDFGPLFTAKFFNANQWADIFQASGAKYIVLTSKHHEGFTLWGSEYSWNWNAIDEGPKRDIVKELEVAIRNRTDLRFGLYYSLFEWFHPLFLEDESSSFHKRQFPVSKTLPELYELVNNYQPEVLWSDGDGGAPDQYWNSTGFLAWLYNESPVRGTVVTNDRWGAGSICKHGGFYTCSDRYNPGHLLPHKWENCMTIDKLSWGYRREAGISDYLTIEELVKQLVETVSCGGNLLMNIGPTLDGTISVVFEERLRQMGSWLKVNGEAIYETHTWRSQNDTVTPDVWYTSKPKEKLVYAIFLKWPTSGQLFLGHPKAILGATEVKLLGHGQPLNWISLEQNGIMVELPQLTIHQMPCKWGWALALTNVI

log2 fold change, inactive:
HECTD1 (UniProt Q9ULT8) 0.087
FMC1 (UniProt Q96HJ9) -0.042
GABARAPL2 (UniProt P60520) 0.016
HOMER1 (UniProt Q86YM7) -0.083
H2AZ1 (UniProt P0C0S5) 0.039
GOLGB1 isoform 2 (UniProt Q14789) -0.069
GLCCI1 (UniProt Q86VQ1) -0.025
GUSB (UniProt P08236) 0.022
H2AFX (UniProt P16104) -0.007
HSPA8 (UniProt E9PK54) -0.186
HBA1 (UniProt P69905) -0.093
FKBP7 (UniProt Q9Y680) -0.063
GYG1 (UniProt P46976) -0.133
HNRNPH1 (UniProt P31943) 0.028
HBZ (UniProt P02008) -0.077
GALC (UniProt P54803) 0.049
FUCA2 (UniProt Q9BTY2) -0.044
GEMIN2 (UniProt O14893) -0.017
FANCD2 isoform 1 (UniProt Q9BXW9) -0.037
GNAS (UniProt Q5JWF2) -0.09
HSD17B12 (UniProt Q53GQ0) 0.003
HAT1 (UniProt O14929) 0.019
GLS (UniProt O94925) 0.143
